HepG2 tox-1: counter-screen for TGF-b inhibitors: cytotoxicity in HepG2 cells | Potency, µM (doses to about 46.1 µM), without a hit: at the top dose activity change, negative = cytotoxicity, actives largely listed as cytotoxic | AID 588856 | HepG2 CAGA-GFP viability, ATP luminescence, 18 h | 0.76% of 410,000 active
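HepG2 CAGA-GFP cells (1000/well, DMEM with 1% FBS) received compound, then TGF-beta at 500 pg/mL final, and were incubated 18 hours at 37 degrees C. Viability was read by CellTiter-Glo luminescence. Media-only wells were set as complete cell-killing and DMSO as no toxicity.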
Nrf2 block: inhibitors of Nrf2 signaling. 2.1% of 360,000 active. A549 ARE-Fluc reporter, luciferase luminescence, 18-24 h. Potency, µM (doses to about 46 µM), without a hit: at the top dose activity change, negative = inhibition, hits mostly inhibitors; further: on the % scale 0 is the no-effect control and ±100 the full control effect; nearly all actives have a fitted effect of over 60% in size
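Concentration-response testing used A549 ARE_Fluc cells at 5000 cells/well. Following an 18-24 h compound incubation, viability was read by fluorescence (Ex 405/Em 525) and luciferase output by luminescence.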
A549 viability: A549 cytotoxicity, counter-screen for Nrf2 inhibitors; A549 ARE-Fluc cells, CellTiter-Fluor viability, 18-24 h; Potency, µM (series often up to 46 µM), inactives show top-dose activity change, negative = cytotoxicity, usual class: inhibitors; 0.16% of 390,000 active; AID 504648; further: on the % scale 0 is the no-effect control and ±100 the full control effect
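A549 ARE_Fluc cells in 5% FBS OPTI-MEM were exposed to compounds in concentration-response for 18-24 h at 37 deg C. Viability was read by CellTiter-Fluor fluorescence (Ex 405/Em 525) after 30 min, before the luciferase read.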
Nrf2 activator: activators of Nrf2 (ARE) signaling. AREc32 ARE-luciferase reporter (MCF7-derived line), luminescence, 24 h. Potency, µM (highest dose often 46.1 µM), inactives show at the top dose activation, actives largely listed as activators. 0.31% of 410,000 active. AID 624171; further: % of control where 0% means no effect; nearly all actives have a fitted effect of over 65% in size
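Nrf2 activation is followed as ARE-luciferase induction in the AREc32 line after one day of compound treatment; luminescence is read with Steady-Glo.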
TGFb SMAD3 inh: blocks TGF-b signaling; 1.2% of 410,000 active; Potency, µM (doses to about 46.1 µM), without a hit: top-dose activity, negative = inhibition, most hits filed as inhibitors; HepG2 CAGA-GFP TGF-b/SMAD3 reporter, GFP fluorescence, 18 h; TGF-beta stimulated, 500 pg/mL final; further: on the % scale 0 is the no-effect control and ±100 the full control effect; nearly all actives have a fitted effect of over 65% in size
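Cell-based qHTS in HEPG2 carrying a CAGA-GFP Smad reporter; compounds added before 500 pg/mL final TGF-beta, 18 h incubation at 37 degrees C, GFP fluorescence quantified per cell by imaging cytometry.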
TGFb CAGA inh: confirmation of TGF-b signaling inhibitors in HepG2 reporter cells. HepG2 CAGA-GFP TGF-b reporter, GFP fluorescence, 18 h; cells stimulated with TGF-beta, 500 pg/mL. Potency, µM (doses to about 46.1 µM), for inactives: at the top dose activity, negative = inhibition, most hits filed as inhibitors. shares compounds with TGFb SMAD3 inh. AID 720534. 63% of 1,600 active; further: on the % scale 0 is the no-effect control and ±100 the full control effect; nearly all actives have a fitted effect of over 65% in size
HepG2 tox-2: counter-screen for TGF-b inhibitors: cytotoxicity in HepG2 cells. shares compounds with TGFb SMAD3 inh. AID 720535. Potency, µM (series often up to 46.1 µM), for inactives: top-dose activity, negative = cytotoxicity, usual class: inhibitors. 27% of 1,600 active. HepG2 CAGA-GFP viability, ATP luminescence, 18 h; cells stimulated with TGF-beta, 500 pg/mL; further: on the % scale 0 is the no-effect control and ±100 the full control effect; nearly all actives have a fitted effect of over 70% in size
CCL64 TGFb inh: orthogonal confirmation of TGF-b inhibitors in CCL64 cells. 41% of 1,600 active. CCL64 CAGA-GFP reporter, TGF-b stimulated, GFP fluorescence, 18 h. Potency, µM (highest dose often 46.1 µM), without a hit: top-dose activity, negative = inhibition, hits mostly inhibitors. shares compounds with TGFb SMAD3 inh; further: nearly all actives have a fitted effect of over 65% in size
TGFb COP inh: TGF-b inhibition validated with COP promoter. shares compounds with TGFb SMAD3 inh. HepG2 COP-GFP TGF-b reporter, GFP fluorescence, 18 h; cells stimulated by added recombinant TGF-beta. Potency, µM (highest dose often 46.1 µM), inactives show top-dose activity, negative = inhibition, most hits filed as inhibitors. 3% of 1,600 active; further: nearly all actives have a fitted effect of over 70% in size
* hit, by the source's call; u = inconclusive; x = not tested or not shown; [ ] = remark or other dose. A selection: hits, their analogues and other compounds. The true share with any hit is near 3.6%. The call rests on the fitted dose curve; in most records, active means well fitted curve in the direction sought with a large enough effect; inconclusive means small, poorly fitted or top-dose-only effect, or another doubt; inactive means no such curve, though single readings can be large; an effect the other way counts as inactive or inconclusive. Potency means the concentration at half of the fitted maximal effect.

SMILES	HepG2 tox-1	Nrf2 block	A549 viability	Nrf2 activator	TGFb SMAD3 inh	TGFb CAGA inh	HepG2 tox-2	CCL64 TGFb inh	TGFb COP inh
O=[N+]([O-])c1cc2no[n+]([O-])c2cc1N1CCCCC1	5%	10%	5%	u	2.8µM*	1.6µM*	6.5µM*	3.7µM*	u
C#Cc1ccc(NC(=O)C2(C)CCN2C(=O)c2ccccc2CCc2ccccc2)cc1 (centres undefined)	-27%	x	x	5%	u	u	-13%	u	2%
COc1cccc(S(=O)(=O)Nc2cccc(C(=O)N3CCCC3)c2)c1	-20%	1%	2%	-1%	-5%	x	x	x	x
COc1cccc(/C=N/Nc2ncccc2[N+](=O)[O-])c1OC	-60%	u	4%	-3%	-20%	x	x	x	x
CC(C)N(C(=O)[C@H]1C[C@H](CC(=O)NCC23CC4CC(CC(C4)C2)C3)C(=O)N2CCc3c([nH]c4ccc(Cl)cc34)[C@]12C)C(C)C	-76%	u	u	-1%	8.9µM*	12µM*	u	13µM*	53%
CCCCCOC(=O)c1[nH]c2c(c1C)C(=O)CC(c1ccco1)C2 (centres undefined)	-6%	u	-4%	6%	0.79µM*	1.2µM*	-2%	0.23µM*	-13%
COc1ccc(-c2nc3c4ccccc4ccn3c2Cc2cccc(Cl)c2)cc1OC	-20%	x	x	12%	-29%	x	x	x	x
CN(C)CCCN(C(=O)COc1ccccc1)c1nc2ccc(F)cc2s1	-2%	11%	-2%	4%	18%	x	x	x	x
COc1ccc(/C=C2/CSC/C(=C/c3ccc(OC)c(OC)c3)C2=O)cc1OC	-3%	5.2µM*	u	22%	6.3µM*	1.3µM*	3.3µM*	2.3µM*	9%
CCN(CC)C(=O)[C@H]1C[C@H](CC(=O)NC/C=C(\C)CCC=C(C)C)C(=O)N2CCc3c([nH]c4cc(CCC(=O)N(C)C)ccc34)[C@]12C	-23%	u	-14%	8%	13µM*	23µM*	u	u	55%
CCOC(=O)C1=C[C@@H](C(C)(C)C)N(S(=O)(=O)c2ccc(OC)cc2)[C@H]1c1ccccc1	-20%	x	x	24%	11µM*	9.2µM*	-29%	-29%	-3%
COc1ccc(C(=O)Oc2cc(C(=S)N3CCOCC3)ccc2OC)cc1	-8%	-7%	2%	-1%	-4%	x	x	x	x
Fc1ccc(CN2CCN(C(=S)NCCc3ccccc3)CC2)c(Cl)c1	-30%	u	-15%	0%	7.9µM*	u	-30%	u	11%
CCOc1ccccc1-n1c(CNc2ccc(F)cc2)nnc1SCC(=O)NCc1ccco1	2%	-8%	-3%	1%	8.9µM*	u	-2%	0%	4%
Nc1ccccc1C(=O)NC(=O)Nc1ccc(Oc2ncc(Br)cn2)c(Cl)c1	0%	14%	-19%	0%	u	u	-8%	5.8µM*	-18%
CC(C)[C@H]1COCCS(=O)(=O)N1Cc1ccccc1-c1cccc2c1oc1ccccc12	-15%	u	-4%	4%	u	9.2µM*	-8%	-28%	-7%
COc1ccc(-c2cn[nH]c2-c2ccc(OCc3ccc([N+](=O)[O-])cc3)cc2O)cc1OC	-45%	u	-8%	0%	8.9µM*	21µM*	u	u	23%
CC(/C=N/n1c(-c2cc(C)[nH]n2)n[nH]c1=S)=C\c1ccco1	26%	-9%	-12%	5%	10%	x	x	x	x
O=C(Nc1cccc(Cl)c1)Nc1csc([N+](=O)[O-])c1	10µM*	u	-28%	u	u	10µM*	16µM*	9.2µM*	76%
O=C(Nc1ccc(OC(F)F)c(Cl)c1)c1cccc(OC(F)F)c1	-44%	x	u	3%	u	x	x	x	x
Oc1c(CN2CCOCC2)cc(COCc2ccccc2)c2cccnc12	-38%	-4%	-2%	4%	1µM*	-22%	u	8.2µM*	21%
Cc1ccc(NC(=O)c2ccc(Nc3c([N+](=O)[O-])cc([N+](=O)[O-])cc3[N+](=O)[O-])cc2)cc1	13%	-13%	-29%	-1%	13µM*	8.2µM*	u	6.5µM*	38%
CC(C)CC(N)c1csc(Nc2ccc(C(=O)N(C)Cc3ccccc3)cn2)n1 (centres undefined)	-109%	x	x	4%[9.22 µM]	u	x	x	x	x
O=C(CSc1cccc[n+]1[O-])Nc1cc2c(cc1Cl)C(=O)c1ccccc1C2=O	-26%	u	12%	7%	-12%	x	x	x	x
COc1ccc(NS(=O)(=O)c2cc(NC(=O)CNC(=O)c3cccc(OC)c3)ccc2C)cc1	7%	-2%	3%	7%	u	u	-8%	u	-1%
SMILES	HepG2 tox-1	Nrf2 block	A549 viability	Nrf2 activator	TGFb SMAD3 inh	TGFb CAGA inh	HepG2 tox-2	CCL64 TGFb inh	TGFb COP inh
COc1ccccc1NS(=O)(=O)c1ccc(-c2cnc(C3CC3)o2)cc1	-24%	1%	-2%	0%	11µM*	u	u	u	4%
CC1CCc2c(nc3ncnn3c2N2CCN(c3ccccc3F)CC2)C1 (centres undefined)	15%	-10%	-15%	0%	6%	x	x	x	x
CCOC(=O)c1ccc(NC(=O)CCCn2c(=O)c3cccn3c3ccccc32)cc1	-21%	4%	-2%	-1%	-21%	x	x	x	x
COc1ccc(NS(=O)(=O)c2cc(NC(=O)Cc3n[nH]c(=O)c4ccccc34)ccc2OC)cc1	-1%	-7%	-1%	0%	u	x	x	x	x
CN(CCc1ccccc1)C(=O)c1ccc(NC(=O)Cc2cccc(NC(=O)C3CCN(S(=O)(=O)c4cccc([N+](=O)[O-])c4)CC3)c2)cc1	-18%	-1%	5%	0%	-24%	x	x	x	x
CC1CCCN(S(=O)(=O)c2ccc(S(=O)(=O)NC(C)c3cccs3)cc2)C1 (centres undefined)	-15%	23µM*	u	2%	u	u	-11%	3%	-4%

Bioassay records as filed in PubChem BioAssay.
